This is part of a sample that, as a whole, favours compounds with a hit. Of some 83,000 tested, about 20% had one in any assay.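 Testing used 96-well plates and a 48-hour single-concentration exposure. Example: -40 means 40% of the starting cells died.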 A number with no mark means an inactive call. Calls of active or inactive are those of the source. Rule for the calls: active = growth percent below 10; inactive = the rest.
How the values were obtained:
Test in all cases: NCI-60 one-dose screen, 48 h (100 = growth as untreated, 0 = no growth, -100 = all killed)
HCT-15 colon = conditions: 10 µM unless noted
HT29 colon = conditions: 10 µM unless noted
SNB-75 CNS = conditions: 10 µM unless noted
U251 CNS = conditions: 10 µM unless noted
PC-3 prostate = conditions: 10 µM unless noted
SK-MEL-5 melanoma = conditions: 10 µM unless noted
UACC-62 melanoma = conditions: 10 µM unless noted
LOX IMVI melanoma = conditions: 10 µM
SK-MEL-28 melanoma = conditions: 10 µM unless noted
SNB-19 CNS = conditions: 10 µM unless noted

Compound | growth (HCT-15 colon) | growth (HT29 colon) | growth (SNB-75 CNS) | growth (U251 CNS) | growth (PC-3 prostate) | growth (SK-MEL-5 melanoma) | growth (UACC-62 melanoma) | growth (LOX IMVI melanoma) | growth (SK-MEL-28 melanoma) | growth (SNB-19 CNS)
Clc1ccc(-c2ccc(OCCCN3CCN(c4ccncc4)CC3)cc2)cc1 | -66% (active) | -30.6% (active) | 83.6% | 35.7% | 24.6% | 13.7% | 74% | -89.8% (active) | 90.1% | –
Cc1ccc(-n2c(-c3cc4ccccc4nc3Cl)noc2=O)cc1 | 39.1% | 110% | 40.1% | 83.7% | 75.5% | 66.1% | 56% | 85.1% | 97.1% | –
Cc1cc(=O)oc2cc(OCCCOc3ccc(/C=C/C(=O)Nc4ccccc4N)cc3)ccc12 | 38% | 37.4% | 36.2% | 32.2% | 32% | -91.2% (active) | 21% | -76.5% (active) | 32% | –
Cc1ccc(C(SCCNCc2cc(N(C)C)ccn2)(c2ccccc2)c2ccccc2)cc1 | -68.8% (active) | -77.2% (active) | 8.64% (active) | -89.3% (active) | -43.4% (active) | -100% (active) | -64.4% (active) | -100% (active) | -95.3% (active) | –
CN(C)c1ccnc(CNCCSC2(c3ccc(C(F)(F)F)cc3)c3ccccc3C=Cc3ccccc32)c1 | -90.6% (active) | -61.7% (active) | -6.52% (active) | -77% (active) | -3.49% (active) | -97.1% (active) | 2.63% (active) | -92% (active) | -67.4% (active) | –
CC1(C)CC[C@]2(C(=O)Nc3ccc(F)cc3)CC[C@]3(C)C(=CCC4[C@@]5(C)C[C@@H](O)[C@H](O)[C@@](C)(CO)C5CC[C@]43C)C2C1 (stereo not given in full) | 24.1% | 5.61% (active) | 81.7% | 38.3% | 11.2% | -47.6% (active) | 35% | 26.5% | 52.9% | –
O=c1[nH]c2ccccc2cc1CSc1nccc(-c2ccc3ccccc3c2)n1 | 29% | 44.3% | 86.6% | 65.2% | 50% | 57.2% | 60.9% | 67.1% | 86.3% | –
CC(=O)OC[C@@]1(C)C2CC[C@]3(C)C(CC=C4C5CC(C)(C)CC[C@]5(C(=O)Nc5ccc(Br)cc5)CC[C@]43C)[C@@]2(C)C[C@@H](OC(C)=O)[C@@H]1OC(C)=O (stereo not given in full) | 30.6% | 27% | 56.1% | 38.5% | 35.5% | 8.44% (active) | 44.1% | 12.2% | 72.3% | –
Cc1cc(=O)oc2cc(OCCOc3ccc(/C=C/C(=O)Nc4ccccc4N)cc3)ccc12 | 39.7% | 30.5% | 36.6% | 30.7% | 32.1% | -87.6% (active) | 33.2% | -73.2% (active) | 39.9% | –
CCN(CC)c1ccnc(CNCCSC(c2ccccc2)(c2ccccc2)c2ccc(C)cc2)c1 | -92.4% (active) | -80.5% (active) | -51.2% (active) | -93% (active) | -76.6% (active) | -99.6% (active) | -96.2% (active) | -99.6% (active) | -97.5% (active) | –
COc1ccc(N2N=C(c3ccc4c(c3)OCO4)CC2c2cccc(NC(=O)CCCNS(=O)(=O)c3ccc(F)cc3)c2)cc1 (stereo not given) | 57.8% | 61.3% | 50.6% | 59.2% | 42.5% | 48% | 66.4% | 66.4% | 75.4% | –
CCN(CC)c1ccc(/C=N/Nc2nc(-c3ccc(Br)cc3)cs2)c(O)c1 | 11.5% | 56.3% | 77.4% | 81.7% | 85.2% | 77.2% | 77.4% | -57.5% (active) | 86.2% | –
CCC(C)(C)c1ccc(OCCCCCCN2CCN(c3ccncc3)CC2)cc1 | -55.5% (active) | -39.8% (active) | 69.6% | -45.7% (active) | -4.93% (active) | -99.2% (active) | -48% (active) | -96.8% (active) | -18.9% (active) | –
CCCCSc1nc(NCCc2c[nH]c3ccccc23)c(C#N)c(-c2ccc(F)cc2)n1 | 28.8% | 25.4% | 74.2% | 45.6% | 28.5% | 37.6% | 61.4% | 36.1% | 81.4% | –
O=c1onc(-c2cc3ccccc3nc2Cl)n1-c1cccc2ccccc12 | 21.6% | 39.6% | 8% (active) | 54.8% | 40.4% | 3.23% (active) | 29.9% | 42% | 55.9% | –
COc1ccc(-c2nc(SCC(C)C)nc(NCCc3c[nH]c4ccccc34)c2C#N)cc1 | 29.4% | 35% | 74.1% | 40.7% | 24% | 37.2% | 76.2% | 46.1% | 71.5% | –
CCCCSc1nc(NCCc2c[nH]c3ccccc23)c(C#N)c(-c2ccccc2)n1 | 16.8% | 1.16% (active) | 70.7% | 8.25% (active) | – | 17.2% | 72% | -34% (active) | 81.1% | –
N/C(=N\c1nc2ccccc2s1)NC(=O)NCCCCCCO | 57.7% | 76.2% | 20.6% | 69% | 47.3% | -3.23% (active) | 49.1% | – | 76.5% | –

Compound | growth (HCT-15 colon) | growth (HT29 colon) | growth (SNB-75 CNS) | growth (U251 CNS) | growth (PC-3 prostate) | growth (SK-MEL-5 melanoma) | growth (UACC-62 melanoma) | growth (LOX IMVI melanoma) | growth (SK-MEL-28 melanoma) | growth (SNB-19 CNS)
O=C(Cn1c(/C=C/c2ccccc2)nc2ccccc2c1=O)Nc1ccc(Cl)cc1 | 78% | 75.5% | – | 20.1% | 72.6% | 103% | 90.4% | 25.4% | 108% | 52.8%
C=C1CC[C@@H]2[C@]3(C)COC(c4ccco4)O[C@@H]3CC[C@@]2(C)[C@@H]1C/C=C1/C(=O)OCC1OC(C)=O (stereo not given in full) | -59% (active) | -46% (active) | – | 8.15% (active) | 18.8% | 43.9% | 34.5% | -100% (active) | 59.6% | 75.9%
COc1ccc2[nH]c(=O)c(CSc3nccc(-c4ccc(OC)c(OC)c4)n3)cc2c1 | 16.4% | 16.2% | – | 26% | 5.92% (active) | -1.05% (active) | 27.9% | 24.5% | 42.7% | 21.4%
O=C(c1ccc(OCCN2CCOCC2)cc1)C1[C@H](c2ccc(Cl)cc2)[C@@H](c2ccccc2)NC12C(=O)Nc1ccc(Cl)cc12 (stereo not given in full) | 16.2% | -75.4% (active) | – | 25.3% | 6.16% (active) | 51.6% | 40.1% | -45.5% (active) | 51.7% | 41%
CCCCc1c(Nn2cnnn2)no[n+]1[O-] | 32.8% | 59.5% | 48.9% | 51.3% | 58.1% | 80.6% | 52.4% | – | 73% | –
C=C1CC[C@@H]2[C@]3(C)COC(c4cn[nH]c4-c4cccc(Cl)c4)O[C@@H]3CC[C@@]2(C)[C@@H]1C/C=C1/C(=O)OCC1O (stereo not given in full) | -59.2% (active) | 0.309% (active) | – | -85.8% (active) | -0.106% (active) | -79.6% (active) | -86.9% (active) | -100% (active) | -76.6% (active) | 5.54% (active)
O=C(c1ccc(OCCN2CCOCC2)cc1)C1[C@H](c2ccc(Cl)cc2)[C@@H](c2ccccc2)NC12C(=O)Nc1ccc(Br)cc12 (stereo not given in full) | 8.44% (active) | -76.6% (active) | – | 22.6% | 3.86% (active) | 47.3% | 38.5% | -75.2% (active) | 44.1% | 37.4%
COc1ccc(NC(=O)[C@H](C)N)cc1C(=O)Nc1cccc(C2CC(=O)c3c(cc(OC)c(OC)c3OC)O2)c1 (stereo not given in full) | 83.9% | 109% | – | 93.1% | 72.4% | 76.9% | 84.4% | 89.2% | 101% | 91.5%
Cc1ncsc1-c1ccc(CNC(=O)[C@@H]2C[C@@H](O)CN2C(=O)[C@@H](NC(=O)C2(F)CC2)C(C)(C)C)c(OCCOCCOCCOCCOc2nc(Nc3cc(S(C)(=O)=O)ccc3N[C@@H](c3cccc4c3OC(F)(F)O4)c3ncccc3Cl)nc(N3CCNCC3)n2)c1 | 99.4% | 88.1% | 63.2% | 65.8% | – | 65.4% | 84.8% | – | 89.2% | –
O=C(Cn1c(/C=C/c2ccccc2)nc2ccccc2c1=O)Nc1ccccc1 | 76.6% | 98.5% | – | 35.8% | 76.1% | 97.3% | 90.1% | 43.2% | 111% | 67.8%
Cc1cc2nc3c4ccccc4n(CCCN(C)C)c3nc2cc1C | -10.1% (active) | -3.59% (active) | -97.8% (active) | 1.33% (active) | -32% (active) | -94.4% (active) | -90.4% (active) | – | -71.1% (active) | –
Cn1cc(NC(=O)c2cc(NC(=O)c3ccc(/C=C/c4ccccc4)cc3)cn2C)cc1C(=O)NCCCN1CCOCC1 | 7.6% (active) | -88.5% (active) | – | -69.2% (active) | 38.1% | -70% (active) | -89% (active) | -97.5% (active) | 32.5% | 70.4%
O=C(N/N=C/c1ccc(-c2ccc(O)cc2)o1)c1[nH]c2ccc(Br)cc2c1-c1ccccc1 | 2.62% (active) | -34.8% (active) | -2.73% (active) | -29.2% (active) | -6.14% (active) | -82.9% (active) | -14.9% (active) | – | -27% (active) | –
COc1c(F)ccc(C(=O)Nc2ccc3nc(NC(=O)C4CCCN(S(=O)(=O)C5CC5)C4)sc3c2)c1F (stereo not given) | 34% | 44.1% | – | 47.6% | 39.1% | -43.8% (active) | 44.7% | 24.5% | 56.2% | 63.5%
CN1CCN(c2ccc3c(c2)nc(NNC(=O)c2ncccn2)c2cccn23)CC1 | 1.47% (active) | 11.2% | -46.9% (active) | -38.7% (active) | 6.1% (active) | – | -35.1% (active) | -62.8% (active) | -27.6% (active) | –
COc1ccc(C2(SCCNCc3cc(N(C)C)ccn3)c3ccccc3C=Cc3ccccc32)cc1 | 2.66% (active) | -43% (active) | 9.76% (active) | 0.439% (active) | – | -20.3% (active) | 38% | 2.34% (active) | 29.9% | –
Cn1cc(-c2nnc(N)nc2-c2c[nH]c3ccc(Br)cc23)c2cc(Br)cnc21 | 22.4% | 16.6% | – | 62.4% | 38.5% | 68% | 46.3% | 58.7% | 43.6% | 65.5%
COc1ccc(-c2ccc(SCC(=O)NCCc3ccc(S(N)(=O)=O)cc3)nn2)cc1 | 110% | 96.5% | – | 91.1% | 81.8% | 52.9% | 75.8% | 89.1% | 89.1% | 77.4%

Reference: PubChem BioAssay (NCI)
